According to PubChem BioAssay (Tox21):
Records with an inconclusive call do not appear. Values without a mark were called inactive. Active and inactive are the calls of the source. Calls follow the shape of the dose curve; as a rule, active = well fitted activation curve with a large enough effect in the signal ratio in the repeat runs (not every such curve was filed as active); inconclusive = weak or mixed curves, or effect the other way; inactive = no such curve, though single readings can be large or run the other way; the % refers to the signal ratio.

experiment: qHTS assay for small molecule agonists of the antioxidant response element (ARE) signaling pathway (AID 743202); conditions: HepG2 ARE-bla reporter, beta-lactamase FRET, 16 h; series mostly up to 73.3 µM; activation: at the top concentration
Procedure, shortened: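 Quantitative high-throughput format in HepG2 cells bearing an integrated ARE-beta-lactamase reporter. Compound exposure lasted 16 h at 37 C, and fluorescence was read 2 h after adding LiveBLAzer B/G substrate at room temperature.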
% is scaled to controls: 0 for no effect and ±100 for the full control effect; potency is read from the fitted curve at half-maximal effect.

Which “activation” value does the source give for `CC(CN)CCCN` (centres undefined) here?
Its value is 5.67%.

For `CCN(CCO)CCCC(C)Nc1ccnc2cc(Cl)ccc12` (centres undefined), which activation is on record?
The activation was -5.09% [at 8.36 µM].

Which Potency does the source give for `CC(C)(C)c1cc(CO)cc(C(C)(C)C)c1O` here?
Its Potency is 31.2 µM (active).

With `CC(=O)O[C@H]1C[C@@H]2CC[C@@H]3[C@H](CC[C@@]4(C)[C@H]3C[C@H]([N+]3(C)CCCCC3)[C@@H]4OC(C)=O)[C@@]2(C)C[C@@H]1N1CCCCC1` as the compound, how does the “activation” value read?
Its value is 14.6%.

For `CC(C)CCCC(C)CCO` (centres undefined), which “activation” value is on record?
Its value is 6.64%.

For `CC(=O)NCCCS(=O)(=O)O`, which Potency is on record?
The Potency was 26.5 µM (active).

With `CCCCC(CC)(CO)CO` as the compound, how does the “activation” value read?
The value was -4.04%.

For `N#CCCNCCC#N`, which “activation” value is on record?
Its value is -7.9% [at 94.8 µM].

For `CCCCOC(=O)c1ccccc1C(=O)OCC(CC)CCCC` (centres undefined), which “activation” value is on record?
Its value is -8.76%.

With `CCOc1ccc2[nH]cc(C(=O)NCc3ccccc3)c(=O)c2n1` as the compound, how does the Potency read?
The Potency was 15.4 µM (active).

Which “activation” value does the source give for `CC(=O)Nc1ccc(/C=N/NC(N)=S)cc1` here?
The value was 9.99%.

Which “activation” value does the source give for `CCCCCCCCC(CO)CCCCCC` (centres undefined) here?
The value was -4.32%.

With `CCCC[C@H]1CN(CC2CCOCC2)C(=O)OC12CCN(C1(C)CCN(C(=O)c3c(C)ncnc3C)CC1)CC2` as the compound, how does the “activation” value read?
Its value is 0.408%.

For `CCCCOC(O)CC` (centres undefined), which “activation” value is on record?
Its value is -3.67%.

For `O=C1CCCCCO1`, which “activation” value is on record?
The value was -10.1% [at 94.8 µM].

With `CC(=O)OCCc1ccccc1` as the compound, how does the “activation” value read?
Its value is -0.597%.

With `CCCCc1cc2ccccc2c(OCCN(C)C)n1` as the compound, how does the “activation” value read?
The value was -16.2%.

With `O=c1[nH]cnc2ccccc12` as the compound, how does the “activation” value read?
Its value is 0.113% [at 94.8 µM].

Which “activation” value does the source give for `CN1CCC[C@@H]1c1cccnc1` here?
The value was -5.71%.

With `COCCOCCOCCOCCOC` as the compound, how does the “activation” value read?
The value was -6.85%.

Which “activation” value does the source give for `CC(C)c1ccccc1C(C)C` here?
The value was -4.05%.

With `N#CCc1cccc(C(F)(F)F)c1` as the compound, how does the “activation” value read?
The value was -14.3%.

With `Nc1nc(N)c(-c2ccccc2)s1` as the compound, how does the “activation” value read?
The value was -10.1%.

Which “activation” value does the source give for `CNS(=O)(=O)Cc1ccc2[nH]cc(CCN(C)C)c2c1` here?
The value was -5.13%.

Which “activation” value does the source give for `O=C(O)C1CCC(C(=O)O)CC1` (centres undefined) here?
The value was -19.7%.

With `C=C(C)C(=O)OC(C)C` as the compound, how does the “activation” value read?
The value was 2.61%.

With `COC(Cc1ccccc1)OC` as the compound, how does the “activation” value read?
The value was -0.0487%.

For `O=C(O)/C=C/c1cnc[nH]1`, which “activation” value is on record?
Its value is -4.52%.

For `CCN1CCC[C@H]1CNC(=O)c1c(OC)ccc(Br)c1OC`, which “activation” value is on record?
The value was -18.3%.

For `N[C@H]1C(O)O[C@H](CO)[C@H](O)[C@@H]1O` (some centres undefined), which “activation” value is on record?
The value was 13.8%.

For `CC(C)(C)c1cc(CCC(=O)OCC(COC(=O)CCc2cc(C(C)(C)C)c(O)c(C(C)(C)C)c2)(COC(=O)CCc2cc(C(C)(C)C)c(O)c(C(C)(C)C)c2)COC(=O)CCc2cc(C(C)(C)C)c(O)c(C(C)(C)C)c2)cc(C(C)(C)C)c1O`, which “activation” value is on record?
The value was -1.14% [at 34.3 µM].

Which “activation” value does the source give for `CCOC(=O)CC(=O)c1cc(F)c(Cl)nc1Cl` here?
Its value is -0.14% [at 94.8 µM].

Which “activation” value does the source give for `CCN(CC)C(C)=O` here?
Its value is -1.86% [at 94.8 µM].

For `C=CCCCCCC`, which “activation” value is on record?
The value was 0.517%.

Which “activation” value does the source give for `COC(=O)C(C)=O` here?
The value was 1.7% [at 94.8 µM].

Which Potency does the source give for `Oc1ccc(Sc2ccc(O)cc2)cc1` here?
The Potency was 22.8 µM (active).

For `C=C(C)C(=O)OCCOc1ccccc1`, which “activation” value is on record?
The value was 0.632%.

Which “activation” value does the source give for `Cc1cccc(OCCOc2cccc(C)c2)c1` here?
Its value is -8.03% [at 94.8 µM].

With `CC(C)NCC(O)COc1ccc(CC(N)=O)cc1` (centres undefined) as the compound, how does the “activation” value read?
The value was -8.91%.
